From the OligoGym collection come the findings set out here.
Also: reference of the scale not given here.

One test has as its target CHID1. Put plainly: pooled miR-30 sensor sort-seq; sequence = guide strand. The settings on record: shRNA.
TGAAAACTGACTCTTCTCCAGC yielded a sensor-assay potency score (higher = more potent) of -0.645.

TTCGCCACTTGGACTTCGGGTC gave a sensor-assay potency score (higher = more potent) of -0.182.

In turn, TGTAGAGTAGTCGTAGGTCATG returned a sensor-assay potency score (higher = more potent) of -1.27.

Turning to TTTGCCGAGCAGTAGCTGCGAT, the sensor-assay potency score (higher = more potent) was -0.629.

Sequence TCACTGTCTAAGACGTTCCGGA came in with a sensor-assay potency score (higher = more potent) of -0.147.

On to TAGTCCATACCATAGAAGTTGA, for which the sensor-assay potency score (higher = more potent) is -1.13.

Consider AAACTGACTCTTCTCCAGCAGC, for which the sensor-assay potency score (higher = more potent) was -0.926.

Take TAGTCGTAGGTCATGAGGCTGA: the sensor-assay potency score (higher = more potent) was -0.661.

With TTCAGTGTCTGGATGTACCTGG, the sensor-assay potency score (higher = more potent) worked out at 0.597.

As to TATCTCATCCTCACTGTCTAAG, the sensor-assay potency score (higher = more potent) was -0.858.

Turning to ATGCGCTGTAGAGTAGTCGTAG, the sensor-assay potency score (higher = more potent) was -0.323.

Turning to TTTGAGGTCCGTCACCACCAAA, the sensor-assay potency score (higher = more potent) was -1.77.

For a further test, the target named is CHMP2A. The description is as above. The note with it: shRNA.
As for AAGTCTTTTGCCATGATGCGAA, the sensor-assay potency score (higher = more potent) was -0.973.

Take TGCAATGATTTTCTTCTCCTGG: the sensor-assay potency score (higher = more potent) is -0.535.

For the sequence TTCAGCTGTCTGTTCATGGTGC, the sensor-assay potency score (higher = more potent) came to 0.372.

For TTGAGTGTCTGGATCTTGAGGG, the sensor-assay potency score (higher = more potent) was found to be 0.547.

The sequence TTCATGGCTTGTGCCATCGAGT returned a sensor-assay potency score (higher = more potent) of -1.33.

With AAACTTGCGCACATAGCGCCGG, the sensor-assay potency score (higher = more potent) is -0.531.

ATCATTCATCATCTCCTCCTTC came in with a sensor-assay potency score (higher = more potent) of -0.0683.

With TTGTTGGACTTGAGTGTCTGGA, the sensor-assay potency score (higher = more potent) was -0.834.

On to TCTAGTTTCTGTCGCTCGCGGT, for which the sensor-assay potency score (higher = more potent) is -0.825.

The sequence TTCATCTTCCTCATCACCCATG returned a sensor-assay potency score (higher = more potent) of -0.68.

The sequence AACTTGCGCACATAGCGCCGGG showed a sensor-assay potency score (higher = more potent) of -1.16.

TTTCTGTCGCTCGCGGTCCAGC had a sensor-assay potency score (higher = more potent) of -1.66.
